Results: PubChem BioAssay AID2599 (Sanford-Burnham Center for Chemical Genomics, 2010)
In all, about 330,000 compounds went through this assay and about 5,800 (1.8%) were called active.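 Rule for the calls: active = inhibition above about 50% at the single tested dose (limit read from the data); inactive = the rest.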 The sample as a whole holds a higher share of actives than the screen did.

target: Sentrin-specific protease 6 (Homo sapiens) (UniProt Q9GZR1); test: SENP6 protease inhibitors, primary screen, biochemical, luminescence, uHTS (AID 2599); details: Recombinant SENP6 catalytic domain, aminoluciferin luminescence; at 10 µM; stronger effect = higher value;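 note: plate controls were DMSO wells with enzyme for no effect and DMSO wells lacking enzyme for full effect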
Sequence (Q9GZR1 628-1112 limits assumed): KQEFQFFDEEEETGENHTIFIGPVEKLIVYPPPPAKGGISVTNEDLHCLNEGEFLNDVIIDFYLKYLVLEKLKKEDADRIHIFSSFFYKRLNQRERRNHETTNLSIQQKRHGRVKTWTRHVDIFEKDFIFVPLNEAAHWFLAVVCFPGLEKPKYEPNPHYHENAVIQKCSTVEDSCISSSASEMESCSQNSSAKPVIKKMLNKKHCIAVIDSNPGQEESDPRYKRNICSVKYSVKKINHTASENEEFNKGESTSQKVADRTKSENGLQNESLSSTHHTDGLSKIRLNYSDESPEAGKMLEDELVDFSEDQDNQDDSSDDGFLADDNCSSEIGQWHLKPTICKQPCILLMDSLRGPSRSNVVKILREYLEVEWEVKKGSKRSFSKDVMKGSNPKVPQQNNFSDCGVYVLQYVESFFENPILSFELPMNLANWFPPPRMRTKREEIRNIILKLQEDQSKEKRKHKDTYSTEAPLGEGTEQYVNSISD

Row | Compound | inhibition
1 | CC1CCCC(C)N1C(=O)COC(=O)COc1ccccc1C#N (centres undefined) | -21.9% (inactive)
2 | O=C(Nc1ccc2c(c1)OCCO2)c1ccoc1 | -9.58% (inactive)
3 | CCc1ccc2oc(-c3ccc(N)cc3)nc2c1 | 96.1% (active)
4 | O=C(c1cccc(F)c1)N1CCN(c2ccc([N+](=O)[O-])c3cccnc23)CC1 | 13.7% (inactive)
5 | Cc1cc(N2CCOCC2)nc(-c2ccc(Br)cc2)n1 | -6.76% (inactive)
6 | O=C(Cc1ccccc1)Nc1c(Cl)ccc2nsnc12 | -21.2% (inactive)
7 | Cc1cccc(NC(=O)CSc2nnc(CCCCCNC(=O)OC(C)(C)C)o2)c1C | 12.1% (inactive)
8 | CCNC(=O)NNC(=O)C1CC(c2cccs2)=NO1 (centres undefined) | -11.1% (inactive)
9 | COCCCNC(=O)CN1CCN(Cc2ccccc2Cl)C1=O | -5.23% (inactive)
10 | CN(CC1CCCN(CCc2cccc(C(F)(F)F)c2)C1)C(=O)c1ccc2nc[nH]c2c1 (centres undefined) | -6.57% (inactive)
11 | CC1=NN(C(=O)CCc2ccccc2O)C(O)(C(F)(F)F)C1 (centres undefined) | 13.7% (inactive)
12 | COc1c(Cl)cc(C(=O)Nc2ccc(Cl)cn2)cc1Cl | 23.4% (inactive)
13 | COc1cc(N=Cc2c(O)c3ccccc3oc2=O)c(OC)cc1Cl | -7.87% (inactive)
14 | c1ccc(CCc2nc(-c3ccncc3)no2)cc1 | -15.3% (inactive)
15 | COc1cc(/C=C(\C#N)c2nc3ccccc3[nH]2)ccc1O | 92.4% (active)
16 | CN(C)C(CNC(=O)CCCOc1ccccc1)c1ccco1 (centres undefined) | -5.38% (inactive)
17 | Cc1cnc(NC(=O)C2CCCC2)s1 | 8.65% (inactive)
18 | Cc1ccc(NC(=S)N(CCCN2CCCC2)Cc2cccn2Cc2ccc(Cl)cc2)cc1 | -18% (inactive)
19 | O=[N+]([O-])c1cccc(C2=NCCS2)c1 | -2.08% (inactive)
20 | Cc1ccc(C(=O)N/N=C\c2cc(Br)c(Br)o2)cn1 | 66% (active)
21 | CCOC(=O)c1cc(C)sc1NC(=O)C1CCC1 | -29.2% (inactive)
22 | Cc1c(C(=O)NC(C)C2CC3CCC2C3)cccc1[N+](=O)[O-] (centres undefined) | -22.4% (inactive)
23 | COc1ccc(CCc2nc(-c3cccs3)no2)cc1 | 19.7% (inactive)
24 | Cc1cc(Nc2cccc(C)c2C)n2ncnc2n1 | -7.33% (inactive)
25 | Cc1ccc(Cn2ccc(NC(=O)C3C4CCC(C4)C3C(=O)O)n2)cc1 (centres undefined) | 13.1% (inactive)

Row | Compound | inhibition
26 | CCOc1ccccc1C(=O)NC1CC2CCCC(C1)N2Cc1ccccc1 (centres undefined) | 7.09% (inactive)
27 | Cc1ccc(C(=O)N/C(=C/c2cccnc2)C(=O)O)cc1 | -4.97% (inactive)
28 | c1ccc(-c2cc(-c3ccccc3)[nH]n2)cc1 | 59.9% (active)
29 | CCN(CC)S(=O)(=O)c1ccc(-c2cn3ccc(C)cc3n2)cc1 | 11.7% (inactive)
30 | C/C(=N\NC(=O)c1ccccc1F)c1ccccn1 | 45% (inactive)
31 | OCC[C@H]1C[C@H](O)[C@@H](O)[C@]2(CCCCO2)O1 | -7.27% (inactive)
32 | C=CCNC(=S)N1CCN(CCN=Cc2c(C)[nH]n(-c3ccc([N+](=O)[O-])cc3)c2=O)CC1 | 1.69% (inactive)
33 | COc1cc(SC)ccc1C(=O)NCCOc1ccccc1Cl | 13.4% (inactive)
34 | Cc1ccc(NC(=O)CCOc2ccccc2)cc1S(=O)(=O)Nc1ccccc1Cl | 1.1% (inactive)
35 | Cc1ccc(C(=O)COc2cccc(NC(=O)c3ccco3)c2)cc1 | -16.4% (inactive)
36 | COc1ccc(C(CC(=O)c2ccccc2)S(=O)(=O)c2ccccc2)cc1 (centres undefined) | 59.1% (active)
37 | CCOc1cc(/C=N/NC(=O)c2cc(-c3ccccc3)nc3ccccc23)ccc1O | 19.5% (inactive)
38 | CCCn1c(SCC(=O)Nc2c(C)cccc2C)nnc1C(C)C | -9.77% (inactive)
39 | Cc1cccc(C(=O)Nc2ccc(C(=O)N/N=C/c3cccc(C)n3)cc2)c1 | -5% (inactive)
40 | CCCC1NC(=O)NC(C)=C1C(=O)OCC (centres undefined) | -6.49% (inactive)
41 | O=c1c2ccccc2ncn1/N=C/c1ccccc1 | 85.3% (active)
42 | C/C(=N\Nc1nncc2ccccc12)c1ccc(Cl)c([N+](=O)[O-])c1 | 1.2% (inactive)
43 | COc1ccc(C(C)=O)cc1COC(=O)Cn1cnc2ccccc2c1=O | -0.874% (inactive)
44 | O=C(Nc1ccccc1C(=O)Nc1ccncc1)c1ccc([N+](=O)[O-])cc1 | 58.6% (active)
45 | COC(=O)c1sccc1NC(=O)CC1C(=O)NCCN1C(=O)Nc1ccc(F)cc1F (centres undefined) | -25.4% (inactive)
46 | c1c2c(cc3sc(N4CCCCC4)nc13)OCCO2 | 7.27% (inactive)
47 | CCc1ccc(N(C(=O)c2csnn2)C(C(=O)NC2CCCCC2)c2cccnc2)cc1 (centres undefined) | -39% (inactive)
48 | Clc1ccc(-c2csc(-c3ccncc3)n2)cc1 | -16.8% (inactive)
49 | COc1ccccc1N=Cc1c(O)c2ccccc2oc1=O | 81% (active)
50 | CCOC(=O)CSC1=N/C(=C/c2ccc(-n3cncn3)cc2)C(=O)N1C(C)=O | 4.91% (inactive)

Row | Compound | inhibition
51 | Cn1ccc(=Nc2ccc(NC(=O)c3ccc(N=c4ccn(C)c5ccc([N+](=O)[O-])cc45)cc3)cc2)cc1 | 0.718% (inactive)
52 | O=C(c1ccc(F)cc1)n1c(=S)nc2ccccn21 | 71.7% (active)
53 | O=C(Nc1c2c(nn1-c1cccc(Cl)c1)CS(=O)(=O)C2)c1cccs1 | -6.08% (inactive)
54 | C=CCC[C@H](Cc1ccc(F)cc1)C(=O)OC[C@H](C)NC(=O)[C@H](CC=C)CC(=O)N(CCO)Cc1ccccc1 | -7.07% (inactive)
55 | CCC(CO)Oc1cc(NCc2ccccc2)c2ncn(C3CCCC3)c2c1 (centres undefined) | 1.75% (inactive)
56 | Cc1oc2cc(Br)c(O)c(Br)c2c1C(=O)c1ccccc1 | -11.8% (inactive)
57 | O=C(Nc1cccc(NC(=O)c2cccc(F)c2)c1)c1ccccc1 | -18.8% (inactive)
58 | Cc1cc(C(=O)NNC(=O)c2ccccc2O)c(C)o1 | 0.955% (inactive)
59 | O=C(CSc1nc2[nH]ncc2c(=O)[nH]1)Nc1ccc(F)cc1 | -4.08% (inactive)
60 | CC(C)Sc1ncnc2c1cnn2-c1ccccc1 | 38.9% (inactive)
61 | COC(=O)c1cccc(C(=O)N2CCCC(Nc3ccc4c(c3)OCCO4)C2)c1 (centres undefined) | 8.68% (inactive)
62 | O=C(c1cccs1)N1CCC(c2nc3ccccc3s2)CC1 | 5.91% (inactive)
63 | O=C(CCC(=O)c1cccs1)Nc1nc2ccccc2s1 | -6.28% (inactive)
64 | CC1CN(C(=S)SCC(=O)c2ccccc2)CC(C)O1 (centres undefined) | -20.8% (inactive)
65 | C=CCn1c(C)cc(C2=NNC(=NCC)SC2)c1C | 92.9% (active)
66 | COc1cccc(-c2ccc3c(c2)S(=O)(=O)c2cccc(C(=O)O)c2C3=O)c1OC | -1.89% (inactive)
67 | Cc1ccc(S(=O)(=O)N(C)CC(=O)OCC(=O)N2CC(=O)Nc3ccccc32)cc1 | -8.14% (inactive)
68 | CSc1nnc2ccc(-c3ccc(C)cc3)nn12 | -11.1% (inactive)
69 | O=C(Nc1ccccc1)c1ccc2c(c1)OCCCO2 | 86.7% (active)
70 | COC(=O)c1ccc(Oc2nc(NC(C)C)nc(SC)n2)cc1 | -13.9% (inactive)
71 | CNC(=O)C1CC(=O)N(c2ccc(OCC(=O)Nc3ccccc3C)cc2)C1 (centres undefined) | -8.41% (inactive)
72 | Cc1ccc(/C=N/NC(=S)NC2CCCCC2)o1 | -24.3% (inactive)
73 | COC(CNC(=O)Cn1ncc2ccsc2c1=O)OC | -0.866% (inactive)
74 | CSc1cccc(NC(=S)N(C(C)C)C(C)c2ccccn2)c1 (centres undefined) | 4.01% (inactive)
75 | Cc1cccc(-c2noc(CCC(=O)NC3CCCC3)n2)c1 | -13.6% (inactive)

Row | Compound | inhibition
76 | CC(C)c1nc(SCC(=O)NC(=O)NC(C)(C)C)n[nH]1 | -25.6% (inactive)
77 | O=C(N/N=C\c1cccnc1)c1cc(-c2ccccc2)nc2c(Cl)cccc12 | -10.9% (inactive)
78 | Cc1cc(NC(=O)CN2C(=O)NC(CC(C)C)C2=O)no1 (centres undefined) | -8.76% (inactive)
79 | O=C(c1ccc(F)cc1)c1cn(Cc2ccc(F)cc2)c2cc3c(cc2c1=O)OCCO3 | -4.67% (inactive)
80 | O=C(Oc1ccc(-c2nc(-c3ccccn3)no2)cc1)c1ccccc1 | 97.9% (active)
81 | COc1ccc(N2C(=O)CCC(C(=O)Nc3ccccn3)C2c2ccc(OC)c(OC)c2)cc1 (centres undefined) | -4.43% (inactive)
82 | O=C(Nc1ccn(Cc2ccccc2)n1)c1n[nH]c([N+](=O)[O-])c1Cl | 98.2% (active)
83 | COc1cc(SC)ccc1C(=O)N(Cc1ccccc1)c1ccccc1 | -10.9% (inactive)
84 | CC(C)CN(C(=O)COC(=O)c1ccc2ccccc2c1)c1c(N)n(Cc2ccccc2)c(=O)[nH]c1=O | -9.38% (inactive)
85 | c1ccc2[nH]c(-c3nc4ccccc4[nH]3)nc2c1 | 97.2% (active)
86 | COc1ccc(CNC(=O)COC(=O)c2c(C)nn(-c3ccccc3)c2C)cc1OC | -8.11% (inactive)
87 | CS(=O)(=O)N(CC(=O)NC1CCCC1)Cc1ccc(F)cc1 | -6.07% (inactive)
88 | O=c1oc2ccccc2cc1-c1cn(-c2ccccc2)c(=S)[nH]1 | 94% (active)
89 | CC(OC(=O)CNS(=O)(=O)/C=C/c1ccccc1)C(=O)Nc1ccc(S(=O)(=O)N2CCCC2)cc1 (centres undefined) | 1.69% (inactive)
90 | Oc1ccc(Br)cc1C=Nc1ccc2[nH]ncc2c1 | 55.4% (active)
91 | COc1cc(C)nc(N2CCCC(C(=O)NCC(C)C)C2)n1 (centres undefined) | -10.1% (inactive)
92 | Cc1[nH]n(C(N)=S)c(=O)c1N=Nc1ccc(Cl)cc1Cl | 96.1% (active)
93 | COc1ccc(S(=O)(=O)N2CCOCC2)cc1NC(=O)Cc1c(F)cccc1Cl | 2.93% (inactive)
94 | Nc1cccc(CCc2nc3ccccc3[nH]2)c1 | -9.91% (inactive)
95 | CC(C)(C)Oc1ccccc1Nc1nc(NCCO)nc(N2CCCC2)n1 | -11% (inactive)
96 | CCOc1ncccc1C(=O)N(C)CC(=O)Nc1ccc(F)cc1 | -13.5% (inactive)
97 | COc1cccc(C(=O)c2cc3ccc(O)cc3oc2=O)c1 | 101% (active)
98 | Cc1cc2nc(-c3ccc(NC(=O)c4cccnc4)cc3)oc2cc1C | -15% (inactive)
99 | Cc1ccc(N/C=C/C(=O)c2ccccc2)cc1C | 95.8% (active)
